Compound activity from PubChem.
Cycloheximide cs – Cycloheximide Counterscreen for Small Molecule Inhibitors of Shiga Toxin | AID 2314, 2010 | actives 12% (n = 300,000) | max response, % | cell reporter, cycloheximide protein synthesis inhibition counterscreen; in the data active = max response mostly above about 13%, no sharp cut-off; inactive = mostly below about 14%; note: read at 38.3 µM for the half of the compounds with a filed dose; 0% is about no effect
Shiga inhibitor – A qHTS for Small Molecule Inhibitors of Shiga Toxin; Vero cells, Shiga toxin protein synthesis inhibition reporter; inhibition, % at 38.7 µM; actives 9.2% (n = 290,000); AID 2315, 2010; in the data active = inhibition mostly above about 28%, no sharp cut-off; inactive = mostly below about 43%; note: 0% is about no effect
LmPK inh – qHTS Assay for Inhibitors of Leishmania Mexicana Pyruvate Kinase (LmPK) | purified LmPK, Kinase-Glo ATP luminescence, 1 h | Potency, µM (highest dose often 57.5 µM), without a hit: top-dose activity change, negative = inhibition, hits mostly inhibitors | actives 0.37% (n = 290,000) | Q27686; note: potency is the fitted concentration of half-maximal effect; % is set by controls: 0 for no effect and ±100 for the full control effect
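Kinase-Glo luminescence read after 1 h RT reaction of 0.1 nM LmPK with 0.5 mM PEP and 0.1 mM ADP. Activity scaled between uninhibited and enzyme-free controls.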
Sm TGR inh – qHTS Assay for the Inhibitors of Schistosoma Mansoni Peroxiredoxins; purified TGR, DTNB reduction, TNB absorbance 405 nm; Potency, µM (highest dose often 114 µM), inactives show at the top dose activity change, negative = inhibition, hits mostly inhibitors; actives 3% (n = 360,000); note: potency is the fitted concentration of half-maximal effect; % is set by controls: 0 for no effect and ±100 for the full control effect; nearly all actives have a fitted effect of over 60% in size
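First, TGR (20 nM dispensed) and NADPH were mixed with compound. Second, a 15 min room-temperature incubation followed. Third, further NADPH and then DTNB were added to start the reaction. Finally, TNB absorbance was monitored kinetically.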
TbPYK inhibitor – qHTS of Trypanosoma Brucei Inhibitors; pyruvate kinase (Trypanosoma brucei), Q57TT1; TbPYK enzyme, Kinase-Glo Plus ATP luminescence, 45 min; Potency, µM (highest dose often 76.8 µM), without a hit: at the highest dose activity, negative = inhibition, actives largely listed as inhibitors; actives 0.12% (n = 410,000); note: potency is the fitted concentration of half-maximal effect; % is set by controls: 0 for no effect and ±100 for the full control effect; nearly all actives have a fitted effect of over 50% in size
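In this concentration-response screen, enzyme-free wells defined baseline while DMSO plates tracked drift. Each reaction combined TbPYK, substrate, compound and 130 uM ADP for 45 min at room temperature. Kinase-Glo Plus luminescence gave the signal.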
Giardia FBPA inh – qHTS Assay for Inhibitors of Fructose-1,6-bisphosphate Aldolase from Giardia Lamblia; A8B2U2; purified Giardia FBPA; Potency, µM (titrated, usually from 59.6 µM), for inactives: at the top dose activity, negative = inhibition, most hits filed as inhibitors; actives 0.71% (n = 290,000); note: potency is the fitted concentration of half-maximal effect; % is set by controls: 0 for no effect and ±100 for the full control effect; nearly all actives have a fitted effect of over 55% in size
Target sequence (A8B2U2 whole entry, looked up): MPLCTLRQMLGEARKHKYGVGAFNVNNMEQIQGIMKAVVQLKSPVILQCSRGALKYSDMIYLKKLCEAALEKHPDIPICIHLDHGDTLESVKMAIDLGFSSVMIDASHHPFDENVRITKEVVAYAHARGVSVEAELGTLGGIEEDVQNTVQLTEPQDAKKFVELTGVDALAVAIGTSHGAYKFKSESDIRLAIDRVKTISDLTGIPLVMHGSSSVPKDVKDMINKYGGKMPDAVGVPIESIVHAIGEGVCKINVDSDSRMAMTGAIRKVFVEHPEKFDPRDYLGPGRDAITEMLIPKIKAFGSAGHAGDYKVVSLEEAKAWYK
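40 nM FBPA preincubated 10 min at RT with compound (up to 57.5 uM final), then substrate plus GAPDH/TPI/NAD/arsenate coupling and diaphorase/resazurin added. Fluorescence read after 20 min at RT, 525/598 nm.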
Numbers without * were called inactive; ? = inconclusive; · = no result given; [ ] = remark or other dose. Shown is part of a subset that was picked to be rich in hits. Unless noted, calls come from the whole dose curve; as a rule, active = well fitted curve in the direction sought with a large enough effect; inconclusive = small, poorly fitted or top-dose-only effect, or another doubt; inactive = no such curve, though single readings can be large; an effect the other way counts as inactive or inconclusive.

SMILES | Cycloheximide cs | Shiga inhibitor | LmPK inh | Sm TGR inh | TbPYK inhibitor | Giardia FBPA inh
CCOC(=O)N/N=C/C=C/c1ccccc1[N+](=O)[O-] | 22* | 73* | -5% | -24% | 4% | -3%
CC[C@@]1([C@@H]2O[C@@H]([C@H]3O[C@@](O)(CO)[C@H](C)C[C@@H]3C)C[C@@H]2C)CC[C@@H]([C@]2(C)CCC3(C[C@H](O)[C@@H](C)[C@@H]([C@@H](C)[C@@H](OC)[C@H](C)C(=O)O)O3)O2)O1 (stereo not given in full) | -1 | 10 | · | · | · | 6%
CCCN(CCC)C(=O)CSc1nnc2cc(C)c3cc(C)cc(C)c3n12 | · | · | · | -4% | ? | ·
Cc1cc(SCNC(=O)c2ccccc2)nc(C(C)C)n1 | 2 | -7 | 15% | 11µM* | 7% | -5%
COc1ccc(-n2nc(C(=O)NCC(=O)N3CCN(C)CC3)c3ccccc3c2=O)cc1OC | -1 | 19 | 0% | -22% | 1% | -2%
CC(=O)Nc1ccc2oc(-c3ccccc3Br)nc2c1 | 71* | 93* | 6% | 10%[11.4 µM] | -3% | -1%
CCn1cc(C(=O)NC2CCCc3c2cnn3-c2cccc(C)c2C)cn1 (stereo not given) | 10 | -3 | -4% | -1% | · | ·
O=C(CN1C(=O)C2(SCC(=O)N2c2ccc(Cl)cc2)c2ccccc21)NCCc1ccccc1 (stereo not given) | · | · | · | 3% | -1% | ·
[O-][n+]1c2c(nn1-c1ccccc1)/C(=N/O)CCC2 | 2 | -4 | -7% | · | -5% | 5%
CCC(Oc1cc(Cl)ccc1Cl)C(=O)N1CCC2(CC1)OCCO2 (stereo not given) | 31* | 64* | -14% | -7% | -3% | ·
COC(=O)c1ccc(CNC(=O)COC(=O)c2ccc(N(C)C)cc2)cc1 | 5 | -9 | 4% | 19% | -3% | 0%
C=CCn1c(C)cc(C(=O)COc2ccc(C)nc2[N+](=O)[O-])c1C | 75* | 98* | 3% | -12% | -12% | -2%
CCN1CCN(c2ccc(NC(=O)c3ccc4c(c3)OCO4)cc2)CC1 | 29* | 56* | -1% | -3% | 8% | -11%
NC(=O)c1c(NC(NC(=O)c2ccco2)C(=O)c2ccc(Cl)cc2)sc2c1CCCC2 (stereo not given) | 10 | -6 | 13% | 32µM* | -11% | -26%
COc1ccc(NC(=O)Cn2nc(-c3ccccc3)c3cnc4ccc(C)cc4c32)cc1 | · | · | · | -1% | 1% | ·
COc1ccc(N2CCN(C(=O)c3ccc(C)c(NC(=O)c4nsc5ccccc45)c3)CC2)cc1 | · | · | · | -1% | 2% | ·
COc1ccc(S(=O)(=O)N2CCC(n3c(C(F)(F)F)nc4cccnc43)CC2)cc1OC | · | · | · | -1% | 1% | ·
Cc1cccnc1NC(=S)NC(=O)/C=C/c1ccco1 | 71* | 152* | 3% | ? | 4% | -24%
CC(=O)OCC1=C(C(=O)O)N2C(=O)C(NC(=O)C(C)Cn3cc(Cl)cn3)C2SC1 (stereo not given) | -2 | 9 | -2% | 28µM* | -6% | -14%
COC(=O)c1ccc(OCC2c3cc(OC)c(OC)cc3CCN2C(=O)Cc2ccccc2)cc1 (stereo not given) | · | · | · | 1% | -4% | ·
O=S(=O)(c1ccccc1)c1ccc(N2CCCCCC2)cc1 | 21* | · | 0% | -1% | -3% | 8%
CC(C)[C@H](N)C(=O)N[C@@H](CCC(N)=O)C(=O)NCC(=O)N[C@@H](CCC(=O)O)C(=O)N[C@@H](CCC(=O)O)C(=O)N[C@@H](CO)C(=O)N[C@@H](CC(N)=O)C(=O)N[C@@H](CC(=O)O)C(=O)N[C@@H](CCCCN)C(=O)O | 0 | -16 | · | · | · | -2%
c1ccc2c(c1)nnn2Cn1nnc2ccccc21 | · | · | · | · | -1% | ·
O=C(N/N=C\c1ccc(Sc2ccccn2)o1)c1cccc(F)c1 | 18* | 62 | 1% | -3% | -11% | -8%
C/C(=N\Nc1nc2ccccc2[nH]1)c1ccc(Cl)s1 | 23* | 54* | -1% | -14% | -10% | -6%
SMILES | Cycloheximide cs | Shiga inhibitor | LmPK inh | Sm TGR inh | TbPYK inhibitor | Giardia FBPA inh
CC(=O)Nc1ccc(NC(=O)c2ccc(-c3ccccc3Cl)o2)cc1 | · | · | · | -7% | -3% | ·
COC(=O)c1sccc1S(=O)(=O)N(CC(=O)Nc1ccccc1C)c1ccc(Cl)cc1 | · | · | · | -1% | 3% | ·
Oc1ccc(C[C@H]2CN([C@@H](Cc3ccc(O)cc3)CN3CCC[C@@H]3CN3C(=S)NC[C@@H]3Cc3ccccc3)C(=S)N2CC2CCCCCC2)cc1 | · | · | · | · | -10% | ·
COC(=O)c1ccc(/C=C/C(=O)O)cc1 | -1 | -1 | -8% | 5% | 3% | 6%
COc1ccc(-n2cc(-c3ccc(Cl)cc3)[nH]c2=S)cc1 | 13* | 13 | -1% | -2% | -38% | 0%
Oc1c(C(Nc2cccc(C(F)(F)F)c2)c2cccnc2)ccc2cccnc12 (stereo not given) | -2 | -5 | 11% | 0.71µM* | 133% | ?
CC(=O)Nc1ccc(NC(=O)c2cccc3c2-c2ccccc2C3=O)cc1 | 0 | -24 | -1% | 0% | 6% | 0%
CCn1ncc(Br)c1C(=O)Nc1ccc(C(=O)OC(C)C)cc1 | 27* | 42 | 2% | 4% | 0% | -2%
CC(C)CNS(=O)(=O)c1ccc(C(=O)Nc2ccc3c(c2)OCCO3)cc1 | 54* | 97* | -3% | -1% | 3% | -5%
Brc1ccccc1-n1nnc(-c2cccnc2)n1 | 29* | 33 | -7% | -21% | -1% | -6%
CS(=O)(=O)N(Cc1ccccc1)c1ccc(C(=O)N2CCN(c3cccc(Cl)c3)CC2)cc1 | 22* | 42 | 7% | -7% | 3% | 2%
NNC(=S)NC1CC2CC1C1C=CCC21 (stereo not given) | 12* | 28 | 4% | -9% | -20% | ?
COc1ccc(-n2nc(C(=O)NCC(=O)N3CCC(C)CC3)c3ccccc3c2=O)cc1Cl | 38 | 49* | -5% | -3% | 3% | -19%
COc1ccccc1CC(=O)Nc1ccc2c(C)cc(=O)oc2c1 | 2 | 12 | -5% | -24% | 0% | 3%
C(=N\NC1=Nc2cccc3cccc1c23)/c1ccccc1 | 87* | 43* | 1% | -3% | 3% | -21%
CN(C)/C=C/C(=O)/C=C/c1ccc(Cl)cc1 | 45* | 87* | -12% | -23% | -2% | 1%
CC(C)C[C@@H](CC(=O)N[C@@H](CCC(=O)O)CC(=O)O)NC(=O)[C@@H]1CNCC[C@H]1NC(=O)C[C@H](CCCN)NC(=O)C[C@H](CO)NC(=O)[C@@H]1CCCC[C@H]1N | · | · | · | · | · | -15%
CCN(CC)C(=O)Cn1cc(C(=O)C(=O)NCc2ccco2)c2ccccc21 | 4 | 33 | 1% | 40µM* | -1% | -4%
Cc1nc(NCc2ccccn2)c2ccccc2n1 | 8 | -1 | 3% | 9% | -16% | -15%
COc1ccc(NC(=O)c2ccc3ncsc3c2)cc1 | 58* | 114* | 0% | 0% | -10% | 4%
CCCCNC(=O)Nc1ccon1 | 11 | -18 | -7% | -12% | 4% | 1%
Oc1ccc(NCc2cccc(OCc3ccc(F)cc3)c2)cc1 | 24* | 45* | -2% | 28µM* | ? | 18µM*
Cc1ccc(NC(=O)c2ccc(=O)[nH]n2)cc1C | 48* | 100* | -11% | 10% | -3% | 4%
c1ccc2[nH]c(SCc3ccc(-c4nnco4)cc3)nc2c1 | 18* | 89* | ? | -2% | -5% | -10%
O=C(CSc1nc2ccccc2c2nc3ccccc3n12)NCc1ccco1 | 28* | 50* | 5% | 8.9µM* | 6% | -4%
